The record followed here is publication PMC7862700, “An all-to-all approach to the identification of sequence-specific readers for epigenetic DNA modifications on cytosine”.

What all share (assay): DAPPL (digital affinity profiling via proximity ligation, sequencing); 10 mM Tris-HCl pH 7.5, 50 mM NaCl, 1 mM DTT, 4% glycerol, room temperature, 30 min; GST-TFs on glutathione beads, 16-mer random dsDNA library, 0.1% formaldehyde crosslink after washing; high values mean tight binding
Holding throughout (details): protein: recombinant; tags: N-terminal GST; dsDNA, one strand shown

One test addresses T1, ERF (Homo sapiens, UniProt P50548 1-548).
T1 sequence: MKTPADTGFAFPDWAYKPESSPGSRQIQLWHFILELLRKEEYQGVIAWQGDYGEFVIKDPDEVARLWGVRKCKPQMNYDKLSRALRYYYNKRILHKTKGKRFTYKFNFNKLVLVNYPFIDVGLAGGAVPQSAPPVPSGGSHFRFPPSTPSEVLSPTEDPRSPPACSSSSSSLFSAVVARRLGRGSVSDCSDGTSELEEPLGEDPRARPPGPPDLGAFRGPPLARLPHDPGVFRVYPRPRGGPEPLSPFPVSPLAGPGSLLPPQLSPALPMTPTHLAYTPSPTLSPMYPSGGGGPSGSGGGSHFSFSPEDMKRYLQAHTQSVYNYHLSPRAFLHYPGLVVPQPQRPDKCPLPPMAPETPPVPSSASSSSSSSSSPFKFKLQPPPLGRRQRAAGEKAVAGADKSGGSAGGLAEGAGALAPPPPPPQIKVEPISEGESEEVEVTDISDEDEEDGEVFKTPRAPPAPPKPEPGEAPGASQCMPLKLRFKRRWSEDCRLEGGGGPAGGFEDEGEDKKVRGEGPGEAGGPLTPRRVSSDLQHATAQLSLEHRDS
Summed up: (§1)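 Sequencing on an Illumina NextSeq500 followed washing, crosslinking with 0.1% formaldehyde, proximity ligation (BsaI/T4 ligase, 1 h, 37 °C) and PCR amplification of pools that had been incubated for 30 min at room temperature with 200 nmole of a random double-stranded 16-mer DNA library in Tris/NaCl/DTT/glycerol buffer. Each pool held DNA-barcoded human transcription factors, expressed in yeast as GST fusions and captured on glutathione beads, plus a tag-only sample. Binding signal is a hexamer's read frequency for a factor divided by its frequency in the tag-only sample.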

The target in a further test is T2, ETV3L (Homo sapiens, UniProt Q6ZN32 1-361).
T2 sequence: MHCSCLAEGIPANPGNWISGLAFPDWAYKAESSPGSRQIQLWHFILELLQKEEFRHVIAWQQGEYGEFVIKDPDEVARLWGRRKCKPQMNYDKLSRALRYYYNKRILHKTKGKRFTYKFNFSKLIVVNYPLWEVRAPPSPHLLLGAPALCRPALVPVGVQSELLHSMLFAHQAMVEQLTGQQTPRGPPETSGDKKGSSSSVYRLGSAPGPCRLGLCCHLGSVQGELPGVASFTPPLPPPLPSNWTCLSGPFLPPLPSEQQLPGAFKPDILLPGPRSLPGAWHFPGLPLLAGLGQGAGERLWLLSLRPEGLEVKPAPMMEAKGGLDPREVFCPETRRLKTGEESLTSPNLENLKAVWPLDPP
Summed up:
as §1

Another test deals with T3, ETS2 (Homo sapiens, UniProt P15036 1-469).
T3 sequence: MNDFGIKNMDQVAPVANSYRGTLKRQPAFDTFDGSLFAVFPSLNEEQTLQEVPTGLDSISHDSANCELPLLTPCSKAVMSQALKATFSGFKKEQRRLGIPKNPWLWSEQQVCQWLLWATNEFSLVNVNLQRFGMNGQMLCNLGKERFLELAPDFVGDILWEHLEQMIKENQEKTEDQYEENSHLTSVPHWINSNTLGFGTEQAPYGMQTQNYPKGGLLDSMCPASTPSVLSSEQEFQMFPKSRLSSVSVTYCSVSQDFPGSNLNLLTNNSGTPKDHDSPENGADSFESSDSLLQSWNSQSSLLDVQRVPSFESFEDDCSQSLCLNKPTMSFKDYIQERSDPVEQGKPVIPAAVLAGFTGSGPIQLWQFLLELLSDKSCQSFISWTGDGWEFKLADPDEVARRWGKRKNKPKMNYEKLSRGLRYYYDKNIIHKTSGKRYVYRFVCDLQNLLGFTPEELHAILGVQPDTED
In short, it runs like this:
as §1

The next test concerns the target T4, SPDEF (Homo sapiens, UniProt O95238 1-335).
T4 sequence: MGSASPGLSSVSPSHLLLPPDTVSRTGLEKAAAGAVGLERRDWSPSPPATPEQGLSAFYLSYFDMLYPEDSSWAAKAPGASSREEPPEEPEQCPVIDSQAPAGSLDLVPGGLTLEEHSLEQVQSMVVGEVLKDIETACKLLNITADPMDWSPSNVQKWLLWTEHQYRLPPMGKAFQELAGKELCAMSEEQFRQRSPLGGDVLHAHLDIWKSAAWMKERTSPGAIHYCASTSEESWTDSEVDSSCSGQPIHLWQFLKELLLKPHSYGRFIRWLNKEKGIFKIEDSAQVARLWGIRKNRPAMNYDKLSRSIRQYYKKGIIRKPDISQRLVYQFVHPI
Summed up: as §1

The target of the next test is T5, ETV7 (Homo sapiens, UniProt Q9Y603 1-341).
T5 sequence: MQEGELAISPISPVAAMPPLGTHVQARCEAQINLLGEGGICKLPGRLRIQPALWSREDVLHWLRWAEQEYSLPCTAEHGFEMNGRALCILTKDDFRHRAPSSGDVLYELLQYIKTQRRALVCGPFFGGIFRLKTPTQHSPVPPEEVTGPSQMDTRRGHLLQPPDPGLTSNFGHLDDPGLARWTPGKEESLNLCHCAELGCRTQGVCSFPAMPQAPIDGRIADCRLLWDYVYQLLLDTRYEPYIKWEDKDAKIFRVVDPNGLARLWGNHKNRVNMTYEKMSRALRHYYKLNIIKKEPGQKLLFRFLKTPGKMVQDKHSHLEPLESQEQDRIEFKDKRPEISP
In short, it runs like this:
as §1

For the next test, the target named is T6, ELF5 (Homo sapiens, UniProt Q9UKW6-2 1-255).
T6 sequence: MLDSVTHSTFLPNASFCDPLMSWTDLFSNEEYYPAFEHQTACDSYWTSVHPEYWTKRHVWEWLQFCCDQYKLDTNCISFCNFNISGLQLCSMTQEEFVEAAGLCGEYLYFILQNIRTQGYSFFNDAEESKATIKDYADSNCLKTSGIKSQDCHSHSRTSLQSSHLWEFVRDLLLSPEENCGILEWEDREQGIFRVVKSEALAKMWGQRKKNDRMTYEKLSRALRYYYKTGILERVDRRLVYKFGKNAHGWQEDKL
In short, it runs like this: as §1

For a further test, the target named is T7, ETV3 (Homo sapiens, UniProt P41162-2 1-143).
T7 sequence: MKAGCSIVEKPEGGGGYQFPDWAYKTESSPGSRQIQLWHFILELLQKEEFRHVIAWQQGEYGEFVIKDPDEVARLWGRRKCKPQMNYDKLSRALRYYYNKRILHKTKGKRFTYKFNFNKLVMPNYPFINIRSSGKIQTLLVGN
Summed up:
as §1

For a further test, the target named is ETV6 (Homo sapiens, UniProt P41212 1-452). In short, it runs like this: as §1
Sequence of ETV6 (P41212 whole entry): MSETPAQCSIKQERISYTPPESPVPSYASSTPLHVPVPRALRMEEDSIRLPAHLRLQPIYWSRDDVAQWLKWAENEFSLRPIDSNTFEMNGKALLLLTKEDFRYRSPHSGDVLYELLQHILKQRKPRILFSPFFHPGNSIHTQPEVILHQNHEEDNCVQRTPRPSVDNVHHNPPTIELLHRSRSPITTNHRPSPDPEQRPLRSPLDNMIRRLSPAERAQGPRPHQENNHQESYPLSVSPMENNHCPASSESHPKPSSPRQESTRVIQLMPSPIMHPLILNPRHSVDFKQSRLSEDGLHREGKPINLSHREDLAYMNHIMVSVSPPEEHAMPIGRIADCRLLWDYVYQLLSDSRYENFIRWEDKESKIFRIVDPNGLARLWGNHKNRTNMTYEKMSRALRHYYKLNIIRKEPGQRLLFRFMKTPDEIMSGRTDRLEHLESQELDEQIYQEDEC

Consider AATTCG, for which the binding signal with ERF is 1.38 fold enrichment (6-mer frequency, TF over GST control); with ETV3L, 1.38 fold enrichment (6-mer frequency, TF over GST control); with ETS2, 1.23 fold enrichment (6-mer frequency, TF over GST control); with SPDEF it was 1.25 fold enrichment (6-mer frequency, TF over GST control); with ETV7, 1.32 fold enrichment (6-mer frequency, TF over GST control); with ELF5 it was 1.2 fold enrichment (6-mer frequency, TF over GST control). Besides, the binding signal in the test with ETV3 is 1.29 fold enrichment (6-mer frequency, TF over GST control); in the test with ETV6 it was 1.24 fold enrichment (6-mer frequency, TF over GST control).

Regarding TTCAAG, the binding signal with ERF is 1.27 fold enrichment (6-mer frequency, TF over GST control); with ETV3L it was 1.31 fold enrichment (6-mer frequency, TF over GST control); with ETS2, 1.21 fold enrichment (6-mer frequency, TF over GST control); with SPDEF, 1.31 fold enrichment (6-mer frequency, TF over GST control); in the test with ETV7, 1.28 fold enrichment (6-mer frequency, TF over GST control); with ELF5, 1.18 fold enrichment (6-mer frequency, TF over GST control). In addition, the binding signal in the test with ETV3 was 1.42 fold enrichment (6-mer frequency, TF over GST control); with ETV6, 1.26 fold enrichment (6-mer frequency, TF over GST control).

As to AACCCC, the binding signal in the test with ERF was 1.03 fold enrichment (6-mer frequency, TF over GST control); with ETV3L, 1.18 fold enrichment (6-mer frequency, TF over GST control); with ETS2 it was 1.21 fold enrichment (6-mer frequency, TF over GST control); with SPDEF, 1.14 fold enrichment (6-mer frequency, TF over GST control); with ETV7 it was 1.11 fold enrichment (6-mer frequency, TF over GST control); with ELF5 it was 1.13 fold enrichment (6-mer frequency, TF over GST control). The binding signal was 1.07 fold enrichment (6-mer frequency, TF over GST control) with ETV3 and 1.18 fold enrichment (6-mer frequency, TF over GST control) in the test with ETV6.

For AATACA, the binding signal with ERF is 1.43 fold enrichment (6-mer frequency, TF over GST control); in the test with ETV3L, 1.27 fold enrichment (6-mer frequency, TF over GST control); in the test with ETS2, 1.25 fold enrichment (6-mer frequency, TF over GST control); with SPDEF it was 1.37 fold enrichment (6-mer frequency, TF over GST control); with ETV7 it was 1.41 fold enrichment (6-mer frequency, TF over GST control); with ELF5 it was 1.4 fold enrichment (6-mer frequency, TF over GST control). The binding signal with ETV3 was 1.28 fold enrichment (6-mer frequency, TF over GST control); with ETV6, 1.34 fold enrichment (6-mer frequency, TF over GST control).

For TACGCG, the binding signal in the test with ERF was 1.13 fold enrichment (6-mer frequency, TF over GST control); with ETV3L it was 1.13 fold enrichment (6-mer frequency, TF over GST control); in the test with ETS2, 1.14 fold enrichment (6-mer frequency, TF over GST control); with SPDEF, 1.23 fold enrichment (6-mer frequency, TF over GST control); with ETV7, 1.02 fold enrichment (6-mer frequency, TF over GST control); with ELF5, 1.09 fold enrichment (6-mer frequency, TF over GST control). The binding signal was 1.16 fold enrichment (6-mer frequency, TF over GST control) in the test with ETV3 and 1.15 fold enrichment (6-mer frequency, TF over GST control) in the test with ETV6.

In the case of ACGTCT, the binding signal was 1.12 fold enrichment (6-mer frequency, TF over GST control) in the test with ERF; 1.29 fold enrichment (6-mer frequency, TF over GST control) with ETV3L; 1.26 fold enrichment (6-mer frequency, TF over GST control) with ETS2; 1.12 fold enrichment (6-mer frequency, TF over GST control) in the test with SPDEF; 1.29 fold enrichment (6-mer frequency, TF over GST control) with ETV7; 1.09 fold enrichment (6-mer frequency, TF over GST control) with ELF5. For the same sequence, the binding signal was 1.17 fold enrichment (6-mer frequency, TF over GST control) with ETV3 and 1.19 fold enrichment (6-mer frequency, TF over GST control) with ETV6.

CCTAAA: the binding signal was 1.4 fold enrichment (6-mer frequency, TF over GST control) with ERF; 1.32 fold enrichment (6-mer frequency, TF over GST control) with ETV3L; 1.33 fold enrichment (6-mer frequency, TF over GST control) with ETS2; 1.32 fold enrichment (6-mer frequency, TF over GST control) with SPDEF; 1.34 fold enrichment (6-mer frequency, TF over GST control) in the test with ETV7; 1.27 fold enrichment (6-mer frequency, TF over GST control) with ELF5. The binding signal in the test with ETV3 is 1.28 fold enrichment (6-mer frequency, TF over GST control); with ETV6, 1.25 fold enrichment (6-mer frequency, TF over GST control).

As for TAAAGT, the binding signal is 1.09 fold enrichment (6-mer frequency, TF over GST control) in the test with ERF; 1.29 fold enrichment (6-mer frequency, TF over GST control) in the test with ETV3L; 1.22 fold enrichment (6-mer frequency, TF over GST control) with ETS2; 1.15 fold enrichment (6-mer frequency, TF over GST control) in the test with SPDEF; 1.25 fold enrichment (6-mer frequency, TF over GST control) with ETV7; 1.17 fold enrichment (6-mer frequency, TF over GST control) in the test with ELF5. Besides, the binding signal with ETV3 is 1.18 fold enrichment (6-mer frequency, TF over GST control); with ETV6, 1.09 fold enrichment (6-mer frequency, TF over GST control).
